Reference: publication PMC7862700, “An all-to-all approach to the identification of sequence-specific readers for epigenetic DNA modifications on cytosine”

What was measured:
Experiment in all cases: DAPPL (digital affinity profiling via proximity ligation, sequencing); 10 mM Tris-HCl pH 7.5, 50 mM NaCl, 1 mM DTT, 4% glycerol, room temperature, 30 min; GST-TFs on glutathione beads, 16-mer random dsDNA library, 0.1% formaldehyde crosslink after washing; high values mean tight binding
FLI1 = molecular target: T1, FLI1 (Homo sapiens, UniProt Q01543 1-452); conditions: protein: recombinant; tags: N-terminal GST; dsDNA, one strand shown
T1 sequence: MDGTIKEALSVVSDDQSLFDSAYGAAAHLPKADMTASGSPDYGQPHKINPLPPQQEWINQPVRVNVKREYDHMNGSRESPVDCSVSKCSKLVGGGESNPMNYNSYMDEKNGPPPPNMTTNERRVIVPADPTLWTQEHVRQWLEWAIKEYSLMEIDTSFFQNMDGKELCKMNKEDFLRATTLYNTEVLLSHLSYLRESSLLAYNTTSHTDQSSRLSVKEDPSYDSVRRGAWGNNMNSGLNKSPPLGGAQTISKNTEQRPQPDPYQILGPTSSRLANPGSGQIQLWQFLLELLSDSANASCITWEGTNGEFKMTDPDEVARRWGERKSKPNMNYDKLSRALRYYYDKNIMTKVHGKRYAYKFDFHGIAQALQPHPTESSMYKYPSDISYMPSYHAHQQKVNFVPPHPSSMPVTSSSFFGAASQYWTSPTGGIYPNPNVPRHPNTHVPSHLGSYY
In short: (§1)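 Sequencing on an Illumina NextSeq500 followed washing, crosslinking with 0.1% formaldehyde, proximity ligation (BsaI/T4 ligase, 1 h, 37 °C) and PCR amplification of pools that had been incubated for 30 min at room temperature with 200 nmole of a random double-stranded 16-mer DNA library in Tris/NaCl/DTT/glycerol buffer. Each pool held DNA-barcoded human transcription factors, expressed in yeast as GST fusions and captured on glutathione beads, plus a tag-only sample. Binding signal is a hexamer's read frequency for a factor divided by its frequency in the tag-only sample.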

ELK1 = molecular target: T2, ELK1 (Homo sapiens, UniProt P19419 1-428); conditions: protein: recombinant; tags: N-terminal GST; dsDNA, one strand shown
T2 sequence: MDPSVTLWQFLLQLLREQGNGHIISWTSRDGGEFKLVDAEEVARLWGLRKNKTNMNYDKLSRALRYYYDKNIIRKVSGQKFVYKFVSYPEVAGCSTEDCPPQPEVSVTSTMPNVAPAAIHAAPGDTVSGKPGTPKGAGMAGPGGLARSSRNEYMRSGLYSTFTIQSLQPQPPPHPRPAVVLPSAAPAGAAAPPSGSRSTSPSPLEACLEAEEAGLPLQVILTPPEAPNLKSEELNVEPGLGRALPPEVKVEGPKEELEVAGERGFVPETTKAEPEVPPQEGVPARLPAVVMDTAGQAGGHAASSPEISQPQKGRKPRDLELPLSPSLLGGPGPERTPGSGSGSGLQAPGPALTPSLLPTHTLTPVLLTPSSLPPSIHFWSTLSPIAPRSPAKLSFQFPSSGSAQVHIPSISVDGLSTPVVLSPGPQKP
In short: as §1

GABPA = molecular target: T3, GABPA (Homo sapiens, UniProt Q06546 1-454); conditions: protein: recombinant; tags: N-terminal GST; dsDNA, one strand shown
T3 sequence: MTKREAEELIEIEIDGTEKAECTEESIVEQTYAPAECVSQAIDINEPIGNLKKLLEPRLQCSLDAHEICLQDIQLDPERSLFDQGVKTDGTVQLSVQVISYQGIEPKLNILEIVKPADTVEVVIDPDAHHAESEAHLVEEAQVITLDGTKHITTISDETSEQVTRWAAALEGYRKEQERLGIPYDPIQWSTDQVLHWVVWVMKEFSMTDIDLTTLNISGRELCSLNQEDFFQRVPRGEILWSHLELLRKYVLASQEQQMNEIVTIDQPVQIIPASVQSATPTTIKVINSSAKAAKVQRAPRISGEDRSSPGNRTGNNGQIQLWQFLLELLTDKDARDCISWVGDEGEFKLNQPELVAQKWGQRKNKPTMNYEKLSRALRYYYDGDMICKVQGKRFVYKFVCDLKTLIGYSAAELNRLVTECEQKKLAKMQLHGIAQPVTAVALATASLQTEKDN
In short: as §1

ERG = molecular target: T4, ERG (Homo sapiens, UniProt P11308 1-479); conditions: protein: recombinant; tags: N-terminal GST; dsDNA, one strand shown
T4 sequence: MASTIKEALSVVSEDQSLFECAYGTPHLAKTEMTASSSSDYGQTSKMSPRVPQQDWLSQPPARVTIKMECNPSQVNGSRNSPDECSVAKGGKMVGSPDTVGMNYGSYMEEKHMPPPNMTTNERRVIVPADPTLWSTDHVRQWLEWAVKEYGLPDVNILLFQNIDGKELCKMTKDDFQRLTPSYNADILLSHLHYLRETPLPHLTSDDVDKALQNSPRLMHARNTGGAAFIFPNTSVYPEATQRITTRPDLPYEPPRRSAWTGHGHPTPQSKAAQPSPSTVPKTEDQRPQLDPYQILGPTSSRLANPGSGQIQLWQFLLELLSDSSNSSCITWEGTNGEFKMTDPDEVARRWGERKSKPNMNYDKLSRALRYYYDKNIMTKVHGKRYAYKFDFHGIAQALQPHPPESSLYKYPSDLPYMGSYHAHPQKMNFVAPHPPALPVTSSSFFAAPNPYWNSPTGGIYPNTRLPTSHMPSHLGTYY
In short: as §1

ELF1 = ELF1 (Homo sapiens, UniProt P32519 1-619); conditions: protein: recombinant; tags: N-terminal GST; dsDNA, one strand shown
Sequence of ELF1 (P32519 whole entry): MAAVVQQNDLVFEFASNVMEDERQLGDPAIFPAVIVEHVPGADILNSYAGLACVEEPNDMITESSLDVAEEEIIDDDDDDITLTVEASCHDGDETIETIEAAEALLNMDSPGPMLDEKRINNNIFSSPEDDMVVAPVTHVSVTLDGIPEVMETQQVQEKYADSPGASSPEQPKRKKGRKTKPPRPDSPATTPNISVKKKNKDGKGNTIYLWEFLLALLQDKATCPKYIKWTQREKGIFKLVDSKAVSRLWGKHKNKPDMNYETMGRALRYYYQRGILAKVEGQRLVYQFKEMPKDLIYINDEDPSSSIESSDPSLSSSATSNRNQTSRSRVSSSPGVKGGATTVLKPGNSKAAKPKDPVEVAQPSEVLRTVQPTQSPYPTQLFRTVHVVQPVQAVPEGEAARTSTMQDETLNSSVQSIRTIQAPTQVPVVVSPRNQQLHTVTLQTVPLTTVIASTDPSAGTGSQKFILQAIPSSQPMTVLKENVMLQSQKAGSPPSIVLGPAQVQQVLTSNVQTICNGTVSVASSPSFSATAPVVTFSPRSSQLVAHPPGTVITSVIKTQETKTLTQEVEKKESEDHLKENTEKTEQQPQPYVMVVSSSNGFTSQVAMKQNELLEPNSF
In short: as §1

EHF = molecular target: T5, EHF (Homo sapiens, UniProt Q9NZC4 1-300); conditions: protein: recombinant; tags: N-terminal GST; dsDNA, one strand shown
T5 sequence: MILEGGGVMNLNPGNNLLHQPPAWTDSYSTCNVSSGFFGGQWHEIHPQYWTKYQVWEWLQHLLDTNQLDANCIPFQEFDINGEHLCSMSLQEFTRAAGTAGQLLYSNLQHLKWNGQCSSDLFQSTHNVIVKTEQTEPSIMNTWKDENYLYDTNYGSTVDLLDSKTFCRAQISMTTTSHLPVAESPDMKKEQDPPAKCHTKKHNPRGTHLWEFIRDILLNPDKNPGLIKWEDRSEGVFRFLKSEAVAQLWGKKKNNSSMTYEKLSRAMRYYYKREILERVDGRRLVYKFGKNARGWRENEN
In short: as §1

SPI1 = SPI1 (Homo sapiens, UniProt P17947 1-270); conditions: protein: recombinant; tags: N-terminal GST; dsDNA, one strand shown
In short: as §1

SPIB = SPIB (Homo sapiens, UniProt Q01892 1-262); conditions: protein: recombinant; tags: N-terminal GST; dsDNA, one strand shown
Sequence of SPIB (Q01892 whole entry): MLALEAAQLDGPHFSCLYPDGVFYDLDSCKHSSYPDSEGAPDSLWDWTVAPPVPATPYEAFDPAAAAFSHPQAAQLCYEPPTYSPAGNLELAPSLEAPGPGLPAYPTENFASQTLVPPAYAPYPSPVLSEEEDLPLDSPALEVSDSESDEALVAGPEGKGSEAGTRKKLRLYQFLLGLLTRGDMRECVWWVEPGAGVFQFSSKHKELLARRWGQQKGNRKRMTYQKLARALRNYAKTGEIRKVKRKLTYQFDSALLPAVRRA
In short: as §1

ELK3 = molecular target: T6, ELK3 (Homo sapiens, UniProt P41970 1-407); conditions: protein: recombinant; tags: N-terminal GST; dsDNA, one strand shown
T6 sequence: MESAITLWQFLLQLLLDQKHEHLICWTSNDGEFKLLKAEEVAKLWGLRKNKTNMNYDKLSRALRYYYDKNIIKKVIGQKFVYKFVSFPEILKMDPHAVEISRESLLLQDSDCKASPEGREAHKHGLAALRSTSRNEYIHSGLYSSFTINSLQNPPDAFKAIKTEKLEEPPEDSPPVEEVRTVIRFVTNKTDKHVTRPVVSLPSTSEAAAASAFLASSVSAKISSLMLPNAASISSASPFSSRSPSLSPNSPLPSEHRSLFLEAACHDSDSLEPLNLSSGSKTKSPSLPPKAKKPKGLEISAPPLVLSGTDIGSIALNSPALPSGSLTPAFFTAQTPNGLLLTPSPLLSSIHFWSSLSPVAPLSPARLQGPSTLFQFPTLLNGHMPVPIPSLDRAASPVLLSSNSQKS
In short: as §1

FEV = molecular target: T7, FEV (Homo sapiens, UniProt Q99581 1-238); conditions: protein: recombinant; tags: N-terminal GST; dsDNA, one strand shown
T7 sequence: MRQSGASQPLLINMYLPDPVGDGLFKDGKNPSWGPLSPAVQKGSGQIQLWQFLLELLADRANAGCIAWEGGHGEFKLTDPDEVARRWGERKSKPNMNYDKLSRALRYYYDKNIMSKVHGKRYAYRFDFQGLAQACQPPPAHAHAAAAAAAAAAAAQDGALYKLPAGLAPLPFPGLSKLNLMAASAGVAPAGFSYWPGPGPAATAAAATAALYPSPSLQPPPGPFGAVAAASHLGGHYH
In short: as §1

ETV5 = ETV5 (Homo sapiens, UniProt P41161 1-510); conditions: protein: recombinant; tags: N-terminal GST; dsDNA, one strand shown
Sequence of ETV5 (P41161 whole entry): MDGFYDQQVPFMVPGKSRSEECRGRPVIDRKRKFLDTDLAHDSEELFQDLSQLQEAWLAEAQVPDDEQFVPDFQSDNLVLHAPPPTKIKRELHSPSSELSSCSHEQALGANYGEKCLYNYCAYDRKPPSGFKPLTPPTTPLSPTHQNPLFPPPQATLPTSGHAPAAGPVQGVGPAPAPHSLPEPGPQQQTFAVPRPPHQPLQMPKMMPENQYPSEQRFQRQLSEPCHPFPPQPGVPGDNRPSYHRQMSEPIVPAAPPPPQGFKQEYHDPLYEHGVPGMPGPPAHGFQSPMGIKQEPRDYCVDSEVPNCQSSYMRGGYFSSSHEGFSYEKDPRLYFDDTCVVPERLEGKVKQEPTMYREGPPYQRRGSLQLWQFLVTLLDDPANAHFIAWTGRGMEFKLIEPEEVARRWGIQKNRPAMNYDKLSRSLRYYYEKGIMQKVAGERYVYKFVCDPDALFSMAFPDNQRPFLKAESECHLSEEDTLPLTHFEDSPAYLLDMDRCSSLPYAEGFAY
In short: as §1

HSF1 = HSF1 (Homo sapiens, UniProt Q00613 1-529); conditions: protein: recombinant; tags: N-terminal GST; chain copies: 3; dsDNA, one strand shown
Sequence of HSF1 (Q00613 whole entry): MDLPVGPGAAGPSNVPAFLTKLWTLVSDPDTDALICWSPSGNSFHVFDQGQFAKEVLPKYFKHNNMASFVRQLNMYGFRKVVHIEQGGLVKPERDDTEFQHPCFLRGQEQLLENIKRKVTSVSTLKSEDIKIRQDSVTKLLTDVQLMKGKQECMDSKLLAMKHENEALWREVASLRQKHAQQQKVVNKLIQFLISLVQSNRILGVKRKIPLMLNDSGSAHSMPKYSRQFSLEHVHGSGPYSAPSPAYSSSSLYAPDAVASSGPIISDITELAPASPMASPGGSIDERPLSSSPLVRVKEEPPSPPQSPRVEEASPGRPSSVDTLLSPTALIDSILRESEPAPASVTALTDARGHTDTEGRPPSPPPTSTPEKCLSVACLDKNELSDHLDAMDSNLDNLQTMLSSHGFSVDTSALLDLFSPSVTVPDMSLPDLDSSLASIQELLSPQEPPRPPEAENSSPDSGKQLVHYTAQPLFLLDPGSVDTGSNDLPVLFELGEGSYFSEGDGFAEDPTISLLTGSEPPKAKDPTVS
In short: as §1

SPIC = molecular target: T8, SPIC (Homo sapiens, UniProt Q8N5J4 1-248); conditions: protein: recombinant; tags: N-terminal GST; dsDNA, one strand shown
T8 sequence: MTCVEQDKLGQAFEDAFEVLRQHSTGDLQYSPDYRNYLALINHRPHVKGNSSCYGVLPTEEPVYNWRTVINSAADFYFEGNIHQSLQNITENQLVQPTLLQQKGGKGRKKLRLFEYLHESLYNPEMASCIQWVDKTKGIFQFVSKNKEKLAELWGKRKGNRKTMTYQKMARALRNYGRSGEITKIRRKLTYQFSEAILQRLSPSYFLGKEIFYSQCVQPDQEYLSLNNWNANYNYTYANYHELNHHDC
In short: as §1

ELF4 = ELF4 (Homo sapiens, UniProt Q99607 1-663); conditions: protein: recombinant; tags: N-terminal GST; dsDNA, one strand shown
Sequence of ELF4 (Q99607 whole entry): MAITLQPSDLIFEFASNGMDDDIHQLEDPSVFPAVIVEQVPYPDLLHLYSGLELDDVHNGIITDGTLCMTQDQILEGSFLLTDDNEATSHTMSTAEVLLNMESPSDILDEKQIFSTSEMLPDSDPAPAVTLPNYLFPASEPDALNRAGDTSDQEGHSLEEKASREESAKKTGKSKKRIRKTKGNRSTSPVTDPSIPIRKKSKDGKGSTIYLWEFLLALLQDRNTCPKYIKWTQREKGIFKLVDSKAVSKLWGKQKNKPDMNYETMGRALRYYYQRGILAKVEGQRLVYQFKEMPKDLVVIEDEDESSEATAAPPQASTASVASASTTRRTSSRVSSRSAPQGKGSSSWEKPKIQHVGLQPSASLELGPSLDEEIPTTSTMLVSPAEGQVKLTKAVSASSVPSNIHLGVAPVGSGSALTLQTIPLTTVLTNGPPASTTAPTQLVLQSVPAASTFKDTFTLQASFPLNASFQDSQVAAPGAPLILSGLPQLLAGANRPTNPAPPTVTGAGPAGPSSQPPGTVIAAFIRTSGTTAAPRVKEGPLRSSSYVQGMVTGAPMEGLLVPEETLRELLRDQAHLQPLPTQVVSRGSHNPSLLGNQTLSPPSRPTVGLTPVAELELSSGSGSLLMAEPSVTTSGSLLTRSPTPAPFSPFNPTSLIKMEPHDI
In short: as §1

ELK4 = molecular target: T9, ELK4 (Homo sapiens, UniProt P28324-2 1-405); conditions: protein: recombinant; tags: N-terminal GST; dsDNA, one strand shown
T9 sequence: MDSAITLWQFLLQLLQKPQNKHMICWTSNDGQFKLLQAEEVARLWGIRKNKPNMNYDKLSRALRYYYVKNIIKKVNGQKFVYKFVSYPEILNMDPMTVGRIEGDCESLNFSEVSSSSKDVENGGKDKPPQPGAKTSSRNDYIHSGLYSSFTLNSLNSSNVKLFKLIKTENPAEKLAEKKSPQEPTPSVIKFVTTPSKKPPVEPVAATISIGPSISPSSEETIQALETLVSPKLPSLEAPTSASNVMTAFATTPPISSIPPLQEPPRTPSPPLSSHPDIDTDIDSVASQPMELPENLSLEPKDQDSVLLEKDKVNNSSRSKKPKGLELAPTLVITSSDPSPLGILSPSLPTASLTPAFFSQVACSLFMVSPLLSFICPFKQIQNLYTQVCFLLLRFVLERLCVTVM
In short: as §1

ETV2 = molecular target: T10, ETV2 (Homo sapiens, UniProt O00321 1-342); conditions: protein: recombinant; tags: N-terminal GST; dsDNA, one strand shown
T10 sequence: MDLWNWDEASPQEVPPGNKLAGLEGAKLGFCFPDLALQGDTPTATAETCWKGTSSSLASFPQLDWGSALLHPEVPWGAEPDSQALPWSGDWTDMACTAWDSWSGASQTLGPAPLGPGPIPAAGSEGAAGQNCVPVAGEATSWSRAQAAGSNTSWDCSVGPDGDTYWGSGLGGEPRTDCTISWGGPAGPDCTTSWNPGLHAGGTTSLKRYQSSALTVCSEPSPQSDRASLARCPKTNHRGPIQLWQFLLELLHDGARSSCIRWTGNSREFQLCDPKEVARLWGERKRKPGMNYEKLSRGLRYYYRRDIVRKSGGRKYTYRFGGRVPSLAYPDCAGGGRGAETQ
In short: as §1

ELF3 = molecular target: T11, ELF3 (Homo sapiens, UniProt P78545 1-371); conditions: protein: recombinant; tags: N-terminal GST; dsDNA, one strand shown
T11 sequence: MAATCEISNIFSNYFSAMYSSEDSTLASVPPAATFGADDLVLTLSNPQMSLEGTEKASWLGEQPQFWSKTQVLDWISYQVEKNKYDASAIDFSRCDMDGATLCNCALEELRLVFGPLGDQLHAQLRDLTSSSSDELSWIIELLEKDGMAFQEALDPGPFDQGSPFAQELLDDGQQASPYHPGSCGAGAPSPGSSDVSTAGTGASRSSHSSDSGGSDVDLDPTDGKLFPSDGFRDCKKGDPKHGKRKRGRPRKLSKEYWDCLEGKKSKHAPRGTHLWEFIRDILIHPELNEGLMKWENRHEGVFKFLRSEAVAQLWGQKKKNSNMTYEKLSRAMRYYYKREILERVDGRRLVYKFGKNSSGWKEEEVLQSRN
In short: as §1

CRX = CRX (Homo sapiens, UniProt O43186 1-299); conditions: protein: recombinant; tags: N-terminal GST; dsDNA, one strand shown
Sequence of CRX (O43186 whole entry): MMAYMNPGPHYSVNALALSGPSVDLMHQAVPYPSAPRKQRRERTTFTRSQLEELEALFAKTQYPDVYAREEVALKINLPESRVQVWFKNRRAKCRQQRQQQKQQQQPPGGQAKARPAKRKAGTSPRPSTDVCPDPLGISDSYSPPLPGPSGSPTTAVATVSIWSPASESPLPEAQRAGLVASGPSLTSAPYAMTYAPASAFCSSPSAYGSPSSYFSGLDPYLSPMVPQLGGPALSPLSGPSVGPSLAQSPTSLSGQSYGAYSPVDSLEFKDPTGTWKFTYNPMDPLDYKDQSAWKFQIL
In short: as §1

ETV1 = ETV1 (Homo sapiens, UniProt P50549 1-477); conditions: protein: recombinant; tags: N-terminal GST; dsDNA, one strand shown
Sequence of ETV1 (P50549 whole entry): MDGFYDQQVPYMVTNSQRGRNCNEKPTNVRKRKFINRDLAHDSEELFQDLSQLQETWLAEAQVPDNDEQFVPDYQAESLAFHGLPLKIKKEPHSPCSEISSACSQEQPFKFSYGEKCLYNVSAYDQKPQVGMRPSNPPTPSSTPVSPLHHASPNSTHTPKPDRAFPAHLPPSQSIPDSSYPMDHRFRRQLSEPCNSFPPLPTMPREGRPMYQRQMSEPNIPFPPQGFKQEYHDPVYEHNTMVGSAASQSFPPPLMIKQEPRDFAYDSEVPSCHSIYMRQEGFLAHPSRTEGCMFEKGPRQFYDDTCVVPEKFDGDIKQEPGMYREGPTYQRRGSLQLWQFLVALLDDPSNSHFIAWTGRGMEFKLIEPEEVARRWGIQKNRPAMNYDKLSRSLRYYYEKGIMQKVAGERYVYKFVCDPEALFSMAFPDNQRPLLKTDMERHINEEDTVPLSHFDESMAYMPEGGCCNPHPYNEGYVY
In short: as §1

CTCTGC
binding signal (FLI1): 1.71 fold enrichment (6-mer frequency, TF over GST control) | binding signal (ELK1): 1.6 fold enrichment (6-mer frequency, TF over GST control) | binding signal (GABPA): 1.56 fold enrichment (6-mer frequency, TF over GST control) | binding signal (ERG): 1.46 fold enrichment (6-mer frequency, TF over GST control) | binding signal (ELF1): 1.58 fold enrichment (6-mer frequency, TF over GST control) | binding signal (EHF): 1.57 fold enrichment (6-mer frequency, TF over GST control) | binding signal (SPI1): 1.53 fold enrichment (6-mer frequency, TF over GST control) | binding signal (SPIB): 1.52 fold enrichment (6-mer frequency, TF over GST control) | binding signal (ELK3): 1.4 fold enrichment (6-mer frequency, TF over GST control) | binding signal (FEV): 1.5 fold enrichment (6-mer frequency, TF over GST control) | binding signal (ETV5): 1.49 fold enrichment (6-mer frequency, TF over GST control) | binding signal (HSF1): 1.25 fold enrichment (6-mer frequency, TF over GST control) | binding signal (SPIC): 1.55 fold enrichment (6-mer frequency, TF over GST control) | binding signal (ELF4): 1.61 fold enrichment (6-mer frequency, TF over GST control) | binding signal (ELK4): 1.86 fold enrichment (6-mer frequency, TF over GST control) | binding signal (ETV2): 1.43 fold enrichment (6-mer frequency, TF over GST control) | binding signal (ELF3): 1.56 fold enrichment (6-mer frequency, TF over GST control) | binding signal (CRX): 1.2 fold enrichment (6-mer frequency, TF over GST control) | binding signal (ETV1): 1.64 fold enrichment (6-mer frequency, TF over GST control)
